High-throughput results: PubChem, several laboratories
SKKanGAS inh: SKKanGAS growth inhibition; S. pyogenes SKKanGAS, kanamycin growth, BacTiter-Glo, 6 h; inhibition, % at 7.5 µM; hit rate 1.3% among 300,000;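 active means mean replicate score, as percent of positive control median, at least 50; inconclusive means mean below 50 but one replicate at or above 50; inactive means mean and every replicate below 50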;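 further: strain carries kanamycin resistance gene driven by streptokinase promoter and grows in 40 µg/ml kanamycin; loss of luminescence reflects streptokinase promoter inhibition or plain growth inhibition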
tim10-1 inh: tim10-1 yeast growth inhibition | S. cerevisiae tim10-1 ts strain growth, BacTiter-Glo, 24 h | inhibition, % at 20 µM | hit rate 2.2% among 330,000 | AID 463190;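 active means inhibition of at least 40%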;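 further: mutant grown at 25 °C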
tim23-1 inh: tim23-1 yeast growth inhibition. AID 463212. S. cerevisiae tim23-1 growth, BacTiter-Glo luminescence, 24 h. hit rate 1.3% among 330,000. inhibition, % at 20 µM;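 active means growth inhibition of the mutant yeast at or above 50%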;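 further: temperature-sensitive mutant grown at 25 °C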
TIM10 inh: growth inhibitors of TIM10 yeast strain | S. cerevisiae TIM10 strain growth, BacTiter-Glo luminescence, 24 h | inhibition, % at 10 µM | hit rate 1.4% among 330,000 | AID 463195;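 active means inhibition of 40% or more at the single tested concentration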;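 further: wild-type TIM10 isogenic control strain grown at permissive 25 °C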
Calb FLC: C. albicans growth modulation with fluconazole | C. albicans CaCi-2 (fluconazole-resistant clinical isolate) + fluconazole, Alamar Blue growth, 48 h | growth inhibition, % (no concentration beside the values) | hit rate 0.57% among 300,000 | AID 1979;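 active means growth inhibition above about 58% in most replicates, limit read from the data, passing the limit was not always enough; inconclusive means exactly half the replicates above a set limit; inactive means most replicates below a set limit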;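 further: all wells also contain fluconazole at 8 µg/ml as a sub-toxic cotreatment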
PfHsp90 set2: growth inhibition of yeast expressing Plasmodium Hsp90 | S. cerevisiae expressing PfHsp90, BacTiter-Glo ATP, 48 h; yeast lacking PDR1 and PDR3 efflux regulators | inhibition, % at 9.4 µM | hit rate 0.32% among 310,000 | AID 504621;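 active means every replicate shows inhibition above about 80%, whatever the replicate mean, limit read from the data; inconclusive means mean inhibition reaches the set limit but some replicate falls short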
tim10-1 conf: confirmation of tim10-1 mutant yeast growth inhibitors; S. cerevisiae tim10-1 ts strain growth, BacTiter-Glo, 24 h; shares compounds with tim10-1 inh; hit rate 56% among 7,400; inhibition, % at 20 µM;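 active means inhibition of yeast growth at or above a set limit in either of two repeat tests at 20 µM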;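 further: tim10-1 mutant grown at permissive 25 °C to find synthetic lethal compounds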
TIM10 conf: TIM10 yeast growth inhibition, confirmed; shares compounds with TIM10 inh; S. cerevisiae tim10 strain growth, BacTiter-Glo luminescence, 24 h; inhibition, % at 10 µM; hit rate 63% among 4,600; AID 463215;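 active means inhibition of yeast growth at or above a set limit in either of two replicates at 10 µM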; further: this counterscreen used the strain with wild-type TIM10
tim23-1 conf: tim23-1 yeast growth inhibition, confirmed | shares compounds with tim23-1 inh | S. cerevisiae tim23-1 growth, BacTiter-Glo luminescence, 24 h | inhibition, % at 20 µM | hit rate 83% among 4,400;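 active means inhibition above about 39% in either of two replicate wells at 20 µM, limit read from the data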;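 further: temperature-sensitive tim23-1 mutant grown at 25 °C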
A number is an active result. Sampled rows, rich in hits. Any-hit rate of the full collection: about 4.7%.

How did O=C1C2C(C(=O)N1/N=C/c1ccc([N+](=O)[O-])o1)C1C=CC2C12CC2 (stereo not drawn) do in these assays?
SKKanGAS inh: inactive; tim10-1 inh: 57; tim23-1 inh: 64; TIM10 inh: 43; Calb FLC: inconclusive; PfHsp90 set2: inactive; tim10-1 conf: 50; TIM10 conf: inactive; tim23-1 conf: 62

What do the screens show for `CC1CCN(C(=O)C2CCCN2S(=O)(=O)c2ccc(Cl)cc2)CC1` (stereo not drawn)?
SKKanGAS inh: inactive; tim10-1 inh: inactive; tim23-1 inh: inactive; TIM10 inh: inactive; Calb FLC: inactive; PfHsp90 set2: inactive

How did O=[N+]([O-])c1ccc(O)c(/C=N/NC(=S)Nc2ccc(Cl)cc2Cl)c1 do in these assays?
SKKanGAS inh: 117; tim10-1 inh: inactive; tim23-1 inh: 81; TIM10 inh: 46; Calb FLC: 101; PfHsp90 set2: inactive; TIM10 conf: 43; tim23-1 conf: 77

How did COC(=O)CC(NC(=S)NC(=O)c1ccccc1)c1ccc(Br)cc1 (stereo not drawn) do in these assays?
SKKanGAS inh: inactive; tim10-1 inh: inactive; tim23-1 inh: inactive; TIM10 inh: 40.3; Calb FLC: inactive; PfHsp90 set2: inactive; TIM10 conf: 36.9

Results for CCOC(=O)c1sc(N2C(=O)C(O)=C(C(=O)c3ccc(C)o3)C2c2ccc(OC)c(OC)c2)nc1C (stereo not drawn) ?
SKKanGAS inh: inactive; tim10-1 inh: inactive; tim23-1 inh: inactive; TIM10 inh: inactive; Calb FLC: inactive; PfHsp90 set2: inactive

What do the screens show for `Cc1ccccc1CSCCNC(=O)c1ccccc1`?
SKKanGAS inh: inactive; tim10-1 inh: inactive; tim23-1 inh: inactive; TIM10 inh: inactive; Calb FLC: inactive; PfHsp90 set2: inactive

Results for O=C(COc1cccc(NC(=O)c2ccco2)c1)c1ccc(F)cc1 ?
tim10-1 inh: 42; tim23-1 inh: 55; TIM10 inh: 47; PfHsp90 set2: inactive; tim10-1 conf: 32; TIM10 conf: 48; tim23-1 conf: 71

Results for CCCCNc1c(-c2ccc(SC(C)CC)cc2)nc2ccccn12 (stereo not drawn) ?
SKKanGAS inh: 78; tim10-1 inh: 48; tim23-1 inh: 59; TIM10 inh: 45; Calb FLC: inactive; PfHsp90 set2: inactive; tim10-1 conf: 55; TIM10 conf: 35; tim23-1 conf: 63

How did CN(CC(=O)Nc1ccc(Cl)cc1)C(=O)Cc1c(F)cccc1Cl do in these assays?
SKKanGAS inh: inactive; tim10-1 inh: inactive; tim23-1 inh: inactive; TIM10 inh: inactive; Calb FLC: inactive; PfHsp90 set2: inactive

Results for Cn1c(N2CCCC2)nc2c1c(=O)n(Cc1ccc(Cl)cc1)c(=O)n2C ?
SKKanGAS inh: inactive; tim10-1 inh: 55; tim23-1 inh: 53; TIM10 inh: 56; Calb FLC: inactive; PfHsp90 set2: inactive; tim10-1 conf: 40; TIM10 conf: 35; tim23-1 conf: 60

What do the screens show for `Cc1ccc(/C(N)=N/OC(=O)c2ccc(F)cc2)cc1`?
SKKanGAS inh: inactive; tim10-1 inh: 59; tim23-1 inh: 68; TIM10 inh: 67; Calb FLC: inactive; PfHsp90 set2: inactive; tim10-1 conf: 55; TIM10 conf: 69; tim23-1 conf: 65

What do the screens show for `COc1ccc(NC(=S)NNC(=O)CNc2ccc(Cl)cc2)cc1`?
tim10-1 inh: inactive; tim23-1 inh: inactive; TIM10 inh: inactive; PfHsp90 set2: inactive

Results for CCC(Sc1nc2ccncc2[nH]1)C(=O)Nc1cc(Cl)ccc1C (stereo not drawn) ?
SKKanGAS inh: inactive; tim10-1 inh: inactive; tim23-1 inh: inactive; TIM10 inh: inactive; Calb FLC: inactive; PfHsp90 set2: inactive

Results for O=C(N/N=C/c1cccnc1)c1cc(-c2ccc(Cl)cc2)nc2ccccc12 ?
SKKanGAS inh: inactive; tim10-1 inh: inactive; tim23-1 inh: inactive; TIM10 inh: inactive; Calb FLC: inactive; PfHsp90 set2: inactive

Results for Cc1ccc(C[n+]2ccccc2)cc1 ?
SKKanGAS inh: inactive; tim10-1 inh: inactive; tim23-1 inh: inactive; TIM10 inh: inactive; Calb FLC: inactive; PfHsp90 set2: inactive

Results for CCn1ncc(/C=C2/SC(=S)NC2=O)c1C ?
SKKanGAS inh: inactive; tim10-1 inh: inactive; tim23-1 inh: inactive; TIM10 inh: inactive; Calb FLC: inactive; PfHsp90 set2: inactive

How did Fc1ccc(-c2ccnc3nc(N4CCOCC4)nn23)cc1 do in these assays?
SKKanGAS inh: inactive; tim10-1 inh: inactive; tim23-1 inh: inactive; TIM10 inh: inactive; Calb FLC: inactive

How did CCCCN1C(=O)C(=Nc2cccc3cnccc23)c2ccccc21 do in these assays?
SKKanGAS inh: inactive; tim10-1 inh: 44.7; tim23-1 inh: 71.1; TIM10 inh: 42.1; Calb FLC: inactive; PfHsp90 set2: inactive; tim10-1 conf: 46.4; TIM10 conf: 34.8; tim23-1 conf: 67.3

Results for Cc1ccc(NC(=O)CSc2nc3sc(C)cc3c(=O)n2C)cc1 ?
SKKanGAS inh: inactive; tim10-1 inh: inactive; tim23-1 inh: inactive; TIM10 inh: inactive; Calb FLC: inactive; PfHsp90 set2: inactive

How did Cc1cccn2cc(-c3ccc(S(=O)(=O)N4CCOCC4)cc3)nc12 do in these assays?
SKKanGAS inh: inactive; tim10-1 inh: inactive; tim23-1 inh: inactive; TIM10 inh: inactive; Calb FLC: inactive; PfHsp90 set2: inactive

Results for CCOC(CNC(=O)C(=O)Nc1cc2c3c(c1)CCN3C(=O)CC2)OCC ?
SKKanGAS inh: inactive; tim10-1 inh: inactive; tim23-1 inh: inactive; TIM10 inh: inactive; Calb FLC: inactive; PfHsp90 set2: inactive

What do the screens show for `Cc1ccc(CNC(=O)c2ccc([N+](=O)[O-])o2)cc1`?
SKKanGAS inh: 56.2; tim10-1 inh: 62.2; tim23-1 inh: 64.0; TIM10 inh: 66.9; Calb FLC: inactive; PfHsp90 set2: inactive; tim10-1 conf: 57.4; TIM10 conf: 40.5; tim23-1 conf: 54.1

What do the screens show for `Cc1ccccc1C(=O)Oc1ccc2ccc(O)cc2c1`?
SKKanGAS inh: inactive; tim10-1 inh: 49; tim23-1 inh: 51; TIM10 inh: inactive; Calb FLC: inactive; PfHsp90 set2: inactive; tim10-1 conf: 46; tim23-1 conf: 49

How did C=CCNC(=S)NNC(=O)c1cc(-c2cccnc2)nc2ccccc12 do in these assays?
SKKanGAS inh: inactive; tim10-1 inh: inactive; tim23-1 inh: inactive; TIM10 inh: inactive; Calb FLC: inactive; PfHsp90 set2: inactive

How did CC(=NNC(=O)c1ccncc1)c1cccc(Br)c1 do in these assays?
PfHsp90 set2: inactive

Results for COc1cc(/C=N/Nc2ccccc2[N+](=O)[O-])cc(OC)c1O ?
SKKanGAS inh: inactive; tim10-1 inh: inactive; tim23-1 inh: inactive; TIM10 inh: inactive; Calb FLC: inactive; PfHsp90 set2: inactive
